Screening data deposited in PubChem by National Center for Advancing Translational Sciences (NCATS).
HEK293 cAMP cs: raises cAMP in parental HEK293 cells, TSHR agonist counter-screen | Potency, µM (doses to about 57.1 µM), most hits filed as activators | AID 938 | parental HEK293 CNG cAMP sensor, membrane potential fluorescence | 2.5% of 73,000 active; note: nearly all actives have a fitted effect of over 55% in size
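Parental HEK 293 cells stably expressing a cAMP-gated CNG channel were loaded with membrane potential dye containing 100 uM RO 20-1724 for 60 min. Compound added for 30 min; depolarization read as fluorescence intensity at 590 nm.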
Tau fil binding: tau filament binding; P10636; recombinant tau filaments, thioflavin S fluorescence, 15 h; filaments grown with octadecylsulfate alongside compound; 2% of 71,000 active; Potency, µM (series often up to 57.1 µM); AID 596;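 note: actives lower thioflavin S fluorescence by blocking filaments or displacing dye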
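Read-out: ThS fluorescence, 450 nm excitation/510 nm emission; lower signal marks blocked filament formation or displaced dye. Tau at 1 uM with 30 uM ODS, 10 uM ThS, 5 mM DTT, 100 mM NaCl, 10 mM HEPES pH 7.4; 15 h, 37 C.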
CRE Fsk mod: alters forskolin-stimulated CRE reporter signaling in CHO cells. CHO CRE-bla reporter (cAMP response element driving beta-lactamase), forskolin EC10, beta-lactamase ratio. Potency, µM (series often up to 38.2 µM), actives largely listed as activators. 2.5% of 71,000 active. AID 662; active = well fitted activation curve with a large enough effect in the signal ratio, with a control signal flat, not every such curve was filed as active; inconclusive = small, poorly fitted or top-dose-only effect, or effect the other way, or a change in a side signal; the % refers to the signal ratio
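CRE-bla CHO reporter cells treated with compound titration plus EC10 NKH 477 (water-soluble forskolin), incubated 3 h at 37 °C; CCF4 loading 2 h at room temperature, 460/530 nm emission ratio read, AC50 values derived for positive or negative modulators.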
TSHR agonist: TSH receptor (human) agonism; HEK293-CNG-TSHR cells (CNG channel as cAMP sensor), membrane potential dye, cAMP; Potency, µM (series often up to 57.1 µM), actives largely listed as activators; 0.48% of 73,000 active; active = well fitted activation curve with a large enough effect in the main read-out, with a control signal flat, not every such curve was filed as active; inconclusive = small, poorly fitted or top-dose-only effect, or a change in a side signal; inactive = no such curve, though single readings can be large or run the other way; reference of the percent scale not stated here;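 note: the control signal comes from parental cells without the receptor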
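HEK 293 cells stably expressing TSHR and a cAMP-gated CNG channel; parental CNG-only cells as counterscreen. Cells preloaded 60 min with membrane potential dye plus 100 uM RO 20-1724, then compound 30 min; fluorescence read at 590 nm.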
ERK AVP inh: vasopressin-driven ERK pathway inhibition | HEK293-V1b, vasopressin-stimulated pERK AlphaScreen | Potency, µM (doses to about 57.5 µM), most hits filed as inhibitors | 0.99% of 72,000 active | AID 995; note: nearly all actives have a fitted effect of over 55% in size
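Phosphorylated ERK1/2 detected via AlphaScreen bead proximity in lysates of V1b-expressing HEK293 cells given 25 nM vasopressin for 5 min after 30 min compound exposure (37 °C). AC50 from Hill equation; basal DMSO 0%, vasopressin 100%.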
Numbers stand for hits; – = inactive; ? = inconclusive; · = no result given; [ ] = another dose, or the depositor's remark. In the library only some 7.4% were active in any assay of this set; here they are far more common. Unless noted, calls come from the whole dose curve; as a rule, active = well fitted curve in the direction sought with a large enough effect; inconclusive = small, poorly fitted or top-dose-only effect, or another doubt; inactive = no such curve, though single readings can be large; an effect the other way counts as inactive or inconclusive.

SMILES	HEK293 cAMP cs	Tau fil binding	CRE Fsk mod	TSHR agonist	ERK AVP inh
N#C/C(=C\Nc1ccccn1)C(=O)C1CC1	–[11.4 µM]	–[11.4 µM]	–[7.6 µM]	–[11.4 µM]	–[11.5 µM]
O=C(c1ccco1)N1CCC2(CC1)CN(C(c1ccccc1)c1ccccc1)C2	?	–	–	?	–
Cc1nnc2sc(-c3csc4c3CCCC4)nn12	–	–	10µM	·	–
CCCN=Cc1sc2ccc(OCC)cc2c1O	–	16µM	–	–	–
CCOC(=O)c1[nH]c2ccccc2c1NC(=O)c1cc(OC)c(OC)c(OC)c1	–	–	3.2µM	–	–
COc1ccc(-n2nc3cc(C)c(N)c(Br)c3n2)cc1	–	20µM	?	–	31.6µM
CCOC(=O)C1=C(N)OC2=C(C(=O)CC(C)(C)C2)C1c1cccnc1 (configuration not stated)	?	–	–	?	–
C(=Nc1ccc2c(c1)Cc1ccccc1-2)c1ccccn1	–[11.4 µM]	–[11.4 µM]	–[7.6 µM]	–[11.4 µM]	–[11.5 µM]
Cc1cccn2cc(CCNC(=O)c3ccc(Br)o3)nc12	32µM	–	–	?	·
Cc1sc2nc(CSc3nc4ccccc4c(=O)n3CCCN3CCOCC3)[nH]c(=O)c2c1C	–	–	2.5µM	–	–
CCOC(=O)c1ccc(-n2[nH]c(-c3ccccc3)cc2=O)cc1	–	15.8µM	?	–	–
O=C(O)/C=C/c1ccc(O)c(O)c1	·	·	·	·	–
CC(=O)OC(C)(C)N=Nc1ccc(Br)cc1	–[11.4 µM]	–[11.4 µM]	–[7.6 µM]	·	·
CCN1C(=O)[C@H]2[C@H]3[C@H](O)[C@H](O)C/C(=N/O[C@@H]4O[C@@H](COC(C)=O)[C@@H](OC(C)=O)[C@@H](OC(C)=O)[C@H]4OC(C)=O)[C@H]3CC[C@@H]2C1=O	–[11.4 µM]	·	·	–[11.4 µM]	–[11.5 µM]
CCc1ccccc1O	–	–	–	–	–
CC1=C(C)C(=O)NC(Nc2nc(C)c3cc(C)cc(C)c3n2)N1 (configuration not stated)	–	–	0.79µM	–	–
CNc1ncnc2ccc(-c3ccccc3C#N)cc12	–	–	?	–	?
C[C@H](CCC(=O)O)[C@H]1CC[C@@H]2[C@@H]3CC[C@H]4C[C@@H](O)CC[C@@]4(C)[C@@H]3C[C@H](O)[C@@]21C	–[11.4 µM]	–[11.4 µM]	–[7.6 µM]	–[11.4 µM]	–[11.5 µM]
O=c1c(-c2ccc(Cl)cc2)nc2cnc(N3CCOCC3)nc2n1Cc1ccc(F)cc1	–	–	6.3µM	–	–
Nc1c(S(=O)(=O)c2cccs2)c2nc3ccccc3nc2n1Cc1ccc2c(c1)OCO2	–	–	–	–	–
N#Cc1nc(Cc2ccccc2)oc1N1CCC(Cc2ccccc2)CC1	?	–	?	?	–
O=c1c2ccccc2nc(-c2ccco2)n1/N=C/c1ccco1	–	–	10µM	–	–
CC(C)[C@@H]1O[C@H](/C=C\c2ccccc2)OCC1(C)C	–[11.4 µM]	–[11.4 µM]	–[7.6 µM]	–[11.4 µM]	–[11.5 µM]
CCCCOc1ccccc1NC(=O)c1ccco1	16µM	–	?	?	–
COc1cc(CO)cc(Br)c1OCC(=O)O	–	–	–	25µM	–
SMILES	HEK293 cAMP cs	Tau fil binding	CRE Fsk mod	TSHR agonist	ERK AVP inh
CNC(=O)c1c(NC(=O)c2nc3ccccc3s2)sc2c1CCC2	–	0.631µM	–	–	·
CCCN(Cc1cc2cc(C)ccc2[nH]c1=O)S(C)(=O)=O	–	–	?	5.01µM	–
CCCCc1nc2n[nH]c(N)c2c2c1CCC2	–	–	?	·	15.8µM
CCSc1nc2c(cnn2-c2ccc(C)cc2)c(=O)[nH]1	–	–	10µM	–[11.4 µM]	·
Fc1cccc(Cl)c1-c1nnc2ccc(N3CCOCC3)nn12	–	–	13µM	–	–
Cc1ccc(C(c2nnnn2C(C)(C)C)N2CCN(C3CCCC3)CC2)cc1 (configuration not stated)	?	–	–	?	–
Brc1c(CSc2nnc(-c3ccco3)o2)nc2ccccn12	–	–	3.2µM	–	–
CC(C)CN(C(=O)c1ccc(=O)n(C)n1)c1nc2ccccc2s1	–	25.1µM	–	–	–
C(=N\n1cnnc1)/c1ccc2c(c1)OCO2	–	–	–	–	–
COc1ccc2nccc(SCC(=O)O)c2c1	–[11.4 µM]	–[11.4 µM]	–[7.6 µM]	–[11.4 µM]	–[11.5 µM]
